Laboratory results as given in PubChem BioAssay (NCATS).
Where “and” joins values, the source holds several entries; their conditions need not be identical. Identical values can stand only once. Records with an inconclusive call do not appear. Where a call stands in place of a potency, no number is given. Calls of active or inactive are those of the source. Unless noted, calls come from the whole dose curve; as a rule, active = well fitted curve in the direction sought with a large enough effect; inconclusive = small, poorly fitted or top-dose-only effect, or another doubt; inactive = no such curve, though single readings can be large; an effect the other way counts as inactive or inconclusive.

Columns and labels:
[1] = Cellular Toxicity (caspase-3) HepG2 (AID 654);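 note: cells exposed to compound for 16 hours before reading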
Procedure, shortened: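 Caspase 3/7 activation is measured as a luminescence increase (aminoluciferin substrate) after 16 h compound exposure of human hepatocarcinoma HepG2 cells. AC50 values are Hill fits, scaled between DMSO baseline and 100 uM tamoxifen stimulation.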

[2] = MultiTox-Fluor Cytotoxicity Assay - LYMP1-002 - Dead Cells (AID 960); note: nearly all actives have a fitted effect of over 60% in size
Procedure, shortened: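 Dead-cell fluorescence (Ex/Em 485/520) after 16 h compound exposure at 37 C of LYMP1-002 lymphoblastoid cells in complete medium; AC50 by Hill equation, with data scaled between DMSO and 15 uM tetraoctylammonium bromide.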

[3] = MultiTox-Fluor Cytotoxicity Assay - LYMP1-003 - Live Cells (AID 962);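 note: cytotoxic hits lower the live-cell protease signal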
Procedure, shortened: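 Live-cell protease activity (GF-AFC substrate, 405/510 nm, 60 min at room temperature) after 16 h, 37 C compound exposure of human lymphoblastoid LYMP1-003 cells; concentration-response fitted to the Hill equation for AC50.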

[4] = Cell Viability - LYMP2-003 (AID 965);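 note: cells exposed to compounds for 24 h before reading; nearly all actives have a fitted effect of over 50% in size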
Procedure, shortened: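 qHTS, human lymphoblastoid line, 2500 cells/well, complete medium. 24 h drug, 37 C. ATP-based luminescent readout; Hill-fit AC50.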

[5] = Cell Viability - LYMP2-009 (AID 968); note: series mostly up to about 92 µM; nearly all actives have a fitted effect of over 55% in size
[6] = Cell Viability - LYMP2-017 (AID 972); note: series mostly up to about 92 µM; nearly all actives have a fitted effect of over 55% in size
Procedure, shortened: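 CellTiter-Glo luminescence (cellular ATP, 30 min RT) measured cytotoxicity after 24 hr compound treatment at 37 C. Cells were a human lymphoblastoid line, LYMP2-017, plated at 2500/well and incubated 5 hr first; concentration-response fitted with Hill equation for AC50.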

[7] = Cell Viability - LYMP2-021 (AID 974); note: nearly all actives have a fitted effect of over 55% in size
Procedure, shortened: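 AC50 values come from Hill-equation fits to CellTiter-Glo luminescence (ATP content), read after 24 hour compound exposure at 37 C of 2500 LYMP2-021 lymphoblastoid cells/well; tetraoctylammonium bromide as positive control.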

[8] = Cell Viability - LYMP2-010 (AID 981); note: nearly all actives have a fitted effect of over 55% in size
Procedure, shortened: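 CellTiter-Glo ATP luminescence measured cytotoxicity after 24 h compound exposure at 37 C. LYMP2-010 cells were seeded at 2500/well, with tetraoctylammonium bromide as control; concentration-response curves gave AC50 values by the Hill equation.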

[9] = Cell Viability - LYMP2-016 (AID 984); note: nearly all actives have a fitted effect of over 55% in size
Procedure, shortened: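 Concentration-dependent ATP depletion measured in LYMP2-016 lymphoblastoid cells, 24 h, 37 C; luciferase-based luminescent detection; Hill-equation AC50.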

[10] = Cell Viability - LYMP2-020 (AID 986)
Procedure, shortened: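 Cytotoxicity in qHTS format: luminescent ATP readout from CellTiter-Glo after 24 h compound exposure at 37 C in complete medium. LYMP2-020 lymphoblastoid cells were seeded at 2500/well; concentration-response data fitted to the Hill equation for AC50.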

[11] = Cell Viability - LYMP2-022 (AID 987); note: nearly all actives have a fitted effect of over 55% in size
Procedure, shortened: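 Cytotoxicity read as decreased cellular ATP (CellTiter-Glo luminescence, 30 min room temperature) after 24 hours compound exposure of 2500 lymphoblastoid LYMP2-022 cells/well at 37 C. Concentration-response data fitted with standard Hill equation for AC50.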

[12] = Cell Viability - LYMP2-024 (AID 988); note: nearly all actives have a fitted effect of over 60% in size
Procedure, shortened: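 Cytotoxicity was taken as a decrease in ATP (CellTiter-Glo luminescence) after 24 hr compound exposure at 37 C of LYMP2-024 lymphoblastoid cells, 2500 cells/well. Concentration-response data were fitted to the Hill equation to give AC50.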

[13] = Cell Viability - LYMP2-026 (AID 989); note: nearly all actives have a fitted effect of over 50% in size
Procedure, shortened: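 Cytotoxicity read as ATP-dependent luminescence (CellTiter-Glo, 30 min room temperature) after 24 h compound treatment at 37 C. LYMP2-026 lymphoblastoid line seeded at 2500 cells/well; AC50 derived by standard Hill equation.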

[14] = Cell Viability - LYMP1-002 - Assay at 24 hr (AID 993)
Procedure, shortened: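 qHTS cytotoxicity at 24 h: CellTiter-Glo ATP luminescence in lymphoblastoid line LYMP1-002 incubated with compound at 37 °C. Concentration-response modeled with the Hill equation for AC50; tetraoctylammonium bromide served as positive control.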

[15] = biological target: Retinoic acid receptor RXR-alpha (Homo sapiens) (UniProt P19793); experiment: qHTS assay for small molecule agonists of retinoid X receptor alpha signaling (AID 588544; calls by dose curve; note: potency is the fitted concentration of half-maximal effect)
Sequence of Retinoic acid receptor RXR-alpha (Homo sapiens) (P19793 whole entry, looked up): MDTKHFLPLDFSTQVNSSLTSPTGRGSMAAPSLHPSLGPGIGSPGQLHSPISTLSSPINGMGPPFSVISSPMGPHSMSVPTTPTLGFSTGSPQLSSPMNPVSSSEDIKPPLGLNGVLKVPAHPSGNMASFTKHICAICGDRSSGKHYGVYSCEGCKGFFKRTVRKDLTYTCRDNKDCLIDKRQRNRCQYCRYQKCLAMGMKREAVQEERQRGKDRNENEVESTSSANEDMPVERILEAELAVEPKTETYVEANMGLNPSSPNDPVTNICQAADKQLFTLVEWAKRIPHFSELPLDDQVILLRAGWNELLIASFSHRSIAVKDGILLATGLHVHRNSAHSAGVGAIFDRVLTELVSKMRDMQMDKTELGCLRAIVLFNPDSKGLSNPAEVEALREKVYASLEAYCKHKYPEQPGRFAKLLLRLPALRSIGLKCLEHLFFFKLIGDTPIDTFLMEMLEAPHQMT

[16] = qHTS assay for small molecule antagonists of retinoid X receptor alpha signaling (AID 588546; active = well fitted inhibition curve with a large enough effect in the signal ratio, with a control signal flat, not every such curve was filed as active; the % refers to the signal ratio;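 note: cells stimulated with 9-cis-retinoic acid as agonist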); conditions: HEK293T RXRa-UAS-bla, beta-lactamase ratio, antagonist mode; measured here: W530 green channel, cytotoxicity proxy
Procedure, shortened: (§1)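 Beta-lactamase reporter inhibition, read as CCF4 fluorescence ratio (ex 405, em 460/530 nm) after 2 h at RT. HEK293T UAS-bla cells, 2500/well, were stimulated with 9-cis-RA at 500 or 100 nM final alongside test compound for 18 h at 37 C.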

[17] = biological target: Retinoic acid receptor RXR-alpha (Homo sapiens) (UniProt P19793); experiment: as above; conditions: HEK293T RXRa-UAS-bla, beta-lactamase ratio, antagonist mode
Procedure, shortened: as §1

[18] = biological target: Thyroid hormone receptor beta (Homo sapiens) (UniProt P10828); experiment: qHTS assay for small molecule antagonists of thyroid hormone receptor beta signaling (AID 588547; active = well fitted inhibition curve with a large enough effect in the signal ratio, with a control signal flat, not every such curve was filed as active; the % refers to the signal ratio;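 note: cells stimulated with 0.4 nM T3 agonist during compound exposure; series mostly up to about 77 µM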); conditions: TR-UAS-bla HEK293, beta-lactamase ratio, antagonist mode, 18 h
Sequence of Thyroid hormone receptor beta (Homo sapiens) (P10828 whole entry, looked up): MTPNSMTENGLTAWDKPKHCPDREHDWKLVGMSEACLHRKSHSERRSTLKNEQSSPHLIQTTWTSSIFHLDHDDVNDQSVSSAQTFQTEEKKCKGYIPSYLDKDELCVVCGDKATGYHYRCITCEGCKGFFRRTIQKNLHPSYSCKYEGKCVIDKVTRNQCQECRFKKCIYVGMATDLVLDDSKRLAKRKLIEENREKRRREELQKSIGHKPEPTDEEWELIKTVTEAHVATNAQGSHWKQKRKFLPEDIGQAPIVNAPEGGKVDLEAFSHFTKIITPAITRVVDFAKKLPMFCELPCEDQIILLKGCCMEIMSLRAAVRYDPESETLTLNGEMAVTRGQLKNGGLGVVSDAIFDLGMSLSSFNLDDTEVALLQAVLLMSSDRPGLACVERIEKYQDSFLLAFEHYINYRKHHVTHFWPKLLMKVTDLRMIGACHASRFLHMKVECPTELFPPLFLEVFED
Procedure, shortened: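 TR-UAS-bla GripTite HEK293 cells in 2% charcoal/dextran FBS medium were preincubated 4 h at 37 C, given compound (0.59 nM to 92 uM) plus 0.4 nM T3 (final) for 18 h, then CCF4 for 2 h at RT; Hill fit gave IC50.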

[19] = biological target: Tumor necrosis factor (Homo sapiens) (UniProt P01375); experiment: qHTS assay to identify small molecules that stimulate Tumor Necrosis Factor-alpha (TNF-alpha) secretion (AID 651757; active = well fitted curve in the direction sought with a large enough effect in the signal ratio; the % refers to the signal ratio)
Sequence of Tumor necrosis factor (Homo sapiens) (P01375 whole entry, looked up): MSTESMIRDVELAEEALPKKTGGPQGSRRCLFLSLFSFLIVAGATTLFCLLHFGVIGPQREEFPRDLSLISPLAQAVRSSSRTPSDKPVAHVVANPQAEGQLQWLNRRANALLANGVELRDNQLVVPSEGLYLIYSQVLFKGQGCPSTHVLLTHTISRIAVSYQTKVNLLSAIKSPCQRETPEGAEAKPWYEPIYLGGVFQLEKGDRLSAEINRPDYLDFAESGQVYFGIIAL
Procedure, shortened: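 Secreted TNF-alpha quantified by TR-FRET sandwich of two labeled anti-TNF-alpha antibodies, incubated 3 hr at room temperature. Preceded by 17 hr, 37 C compound treatment of THP-1 cells at 3000 cells/well.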

[20] = qHTS assay for small molecule agonists of the antioxidant response element (ARE) signaling pathway measured by Nrf2-dependant transcriptional activity (AID 720636; active = well fitted curve in the direction sought with a large enough effect in the repeat runs; an effect the other way counts as inactive or inconclusive)
Procedure, shortened: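 ARE-luc HepG2 cells carrying an Nrf2-responsive luciferase reporter, in medium with 1% dialyzed FBS, exposed to compound for 16 hr at 37 C, 5% CO2. Luminescence read 30 min after ONE-Glo addition.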

Compound	outcome [1]	Potency [2]	Potency [3]	Potency [4]	Potency [5]	Potency [6]	Potency [7]	Potency [8]	Potency [9]	Potency [10]	Potency [11]	Potency [12]	Potency [13]	Potency [14]	Potency [15]	max response [16]	max response [17]	activity change % (negative = inhibition) [18]	outcome [19]	outcome [20]
C1CCC2CCCCC2C1 (configuration not stated)	inactive	inactive	inactive	inactive	inactive	inactive	inactive	inactive	inactive	inactive	inactive	inactive	inactive	inactive	inactive	-2.39%	-5.58% (inactive)	10.1% (inactive)	inactive	inactive
NC(=S)Nc1ccccc1	inactive	inactive	inactive	inactive	inactive	inactive	inactive	inactive	inactive	inactive	inactive	inactive	inactive	inactive	inactive	-15.9% and -3.13% and -6.62%	6.2% (inactive) and -12.5% (inactive) and -20.4% (inactive)	-7.36% (inactive) and -1.01% (inactive) and 3.6% (inactive)	inactive	inactive
C[C@]12CC[C@H]3[C@@H](CCC4=CC(=O)CC[C@@]43C)[C@@H]1CC[C@@H]2O	inactive	inactive	inactive	inactive	inactive	inactive	inactive	inactive	inactive	inactive	inactive	inactive	inactive	inactive	12.6 µM (active)			14.5% (inactive)	inactive	inactive
Nc1ccc(Br)cc1	inactive	inactive	inactive	inactive	inactive	inactive	inactive	inactive	inactive	inactive	inactive	inactive	inactive	inactive	inactive	3.4%	15.2% (inactive)	-8.18% (inactive)	inactive	inactive
CC(C)(c1ccccc1)c1ccc(O)cc1		inactive	inactive	inactive	inactive	inactive	inactive	inactive	inactive	inactive	inactive	inactive	inactive	inactive	inactive	-11.5%	-3.65% (inactive)	-5.71% (inactive) and 17.9% (inactive)	inactive	inactive
BrCCBr	inactive	inactive	inactive	inactive	inactive	inactive	inactive	inactive	inactive	inactive	inactive	inactive	inactive	inactive	inactive	-10.6% and -9.29%	9.69% (inactive) and -0.139% (inactive)	-9.28% (inactive)	inactive	inactive
Clc1ccc2ccccc2c1	inactive	inactive	inactive	inactive	inactive	inactive	inactive	inactive	inactive	inactive	inactive	inactive	inactive	inactive	inactive			-12% (inactive)	inactive	inactive
c1nc[nH]n1	inactive	inactive	inactive		inactive	inactive	inactive	inactive	inactive	inactive	inactive	inactive	inactive	inactive	inactive	6.06%	5.33% (inactive)		inactive	inactive
CCOc1ccc(N)cc1	inactive	inactive	inactive	inactive	inactive	inactive	inactive	inactive	inactive	inactive	inactive	inactive	inactive	inactive	inactive	-4.66%	-3.13% (inactive)	-6.64% (inactive)	inactive	inactive
Nc1ccccc1Cl	inactive	inactive	inactive	inactive	inactive	inactive	inactive	inactive	inactive	inactive	inactive	inactive	inactive	inactive	inactive	-3.04%	23.6% (inactive)	-4.52% (inactive)	inactive	inactive
CCSC(=O)Cl	inactive	inactive	inactive	inactive	inactive	inactive	inactive	inactive	inactive	inactive	inactive	inactive	inactive	inactive	inactive	-5.71%	1.25% (inactive)	-1.08% (inactive)	inactive	inactive
O=NN(CCO)CCO	inactive	inactive	inactive	inactive	inactive	inactive	inactive	inactive	inactive	inactive	inactive	inactive	inactive	inactive	inactive	-0.955%	16.4% (inactive)	-10.8% (inactive)	inactive	inactive
Cc1ccccc1N	inactive	inactive	inactive	inactive	inactive	inactive	inactive	inactive	inactive	inactive	inactive	inactive	inactive	inactive	inactive	-2.57%	13.9% (inactive)	0.476% (inactive) and 3.77% (inactive)	inactive	inactive
CC(=O)[O-].CC(=O)[O-].O.O.O.[Pb+2]	inactive	inactive	inactive	inactive	inactive	inactive	inactive	inactive	inactive	inactive	inactive	inactive	inactive	inactive	inactive	-8.42% and -6.15%	27.2% (inactive) and 0.247% (inactive)	-0.227% (inactive)	inactive	inactive
CC(C)(C)OO	inactive	inactive	inactive	inactive	inactive	inactive	inactive	inactive	inactive	inactive	inactive	inactive	inactive	inactive	inactive	-3.93% and -2.51%	34% (inactive) and 10.1% (inactive)	4.81% (inactive) and -2.74% (inactive)	inactive	inactive
[O-][Br+2]([O-])O	inactive	inactive		inactive	inactive	inactive	inactive	inactive	inactive	inactive	inactive	inactive	inactive	inactive	inactive	-4.01% and -4.2%	9.17% (inactive) and 7.78% (inactive)	6.91% (inactive) and -5.45% (inactive)	inactive	inactive
